Source: PubChem BioAssay AID1159580 (chemical genetic matrix, 2015)
“And” between values parts separate entries of the source, which are not always exact repeats. Equal entries are not always repeated. Screen size: about 5,500 compounds; about 2,000 (36%) were called active. About 18% were inconclusive and are not listed. No stated cut-off is given here; in the data, active means normalized growth mostly below about 0.91 (no sharp cut-off); inconclusive means no clear call, values can overlap the other calls; inactive means mostly above about 0.92. This is one part of the list.

Test: chemical genetic growth profiling, strain panel (AID 1159580);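 further: tested at 20 µM; growth read once vehicle control cultures reached saturation at 30 °C; 1 = growth at the plate median or of vehicle wells; lower values mean less growth of the strain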
Details: S. cerevisiae deletion strains, growth OD

Measured: normalized growth

O=C(O)C1CC([C@@H]2CCCCN2)CN2CCCCC12 (some centres not stated)
inactive: locus YAL021C, strain ccr4, hits give low values 1.02 | locus YAL026C, strain drs2, hits give low values 0.967 | locus YAL030W, strain snc1, hits give low values 0.972 | locus YBL061C, strain skt5, hits give low values 0.985 | locus YBR009C, strain hhf1, hits give low values 0.924 | locus YBR021W, strain FUR4, hits give low values 1.08 | locus YBR023C, strain chs3, hits give low values 1.01 | locus YBR171W, strain sec66, hits give low values 0.974 | locus YBR229C, strain ROT2, hits give low values 1.01 | locus YBR231C, strain swc5, hits give low values 0.981 | locus YBR279W, strain paf1, hits give low values 0.995 | locus YCL011C, strain gbp2, hits give low values 0.953 | locus YCL016C, strain dcc1, hits give low values 0.989 | locus YCL029C, strain bik1, hits give low values 0.969 | locus YCL061C, strain MRC1, hits give low values 0.983 | locus YCL069W, strain vba3, hits give low values 0.969 | locus YCR088W, strain abp1, hits give low values 0.987 | locus YDL005C, strain med2, hits give low values 0.972 | locus YDL035C, strain GPR1, hits give low values 1.01 | locus YDL040C, strain nat1, hits give low values 0.981 | locus YDL074C, strain BRE1, hits give low values 1.04 | locus YDL101C, strain DUN1, hits give low values 1.03 | locus YDL134C, strain PPH21, hits give low values 1.1 | locus YDL185W, strain tfp1, hits give low values 0.968 | locus YDL192W, strain arf1, hits give low values 0.967 | locus YDR001C, strain nth1, hits give low values 0.97 | locus YDR069C, strain doa4, hits give low values 0.97 | locus YDR101C, strain arx1, hits give low values 0.984 | locus YDR137W, strain rgp1, hits give low values 0.978 | locus YDR159W, strain sac3, hits give low values 0.958 | locus YDR162C, strain NBP2, hits give low values 1.08 | locus YDR195W, strain ref2 0.924 | locus YDR297W, strain sur2, hits give low values 0.984 | locus YDR318W, strain mcm21, hits give low values 0.98 | locus YDR334W, strain swr1, hits give low values 0.963 | locus YDR335W, strain msn5, hits give low values 0.983 | locus YDR388W, hits give low values 0.986 | locus YDR392W, strain spt3, hits give low values 0.902 | locus YDR502C, strain sam2, hits give low values 0.993 | locus YEL003W, strain gim4, hits give low values 0.98 | locus YEL037C, strain rad23, hits give low values 0.987 | locus YEL061C, strain CIN8 (second series), hits give low values 0.97 | locus YEL061C, strain CIN8, hits give low values 1.01 | locus YER015W, strain faa2, hits give low values 0.997 | locus YER016W, strain bim1, hits give low values 0.993 | locus YER110C, hits give low values 0.992 | locus YER111C, strain swi4, hits give low values 0.965 | locus YER155C, strain BEM2 (second series), hits give low values 0.968 | locus YER155C, strain BEM2, hits give low values 1.01 | locus YER167W, strain BCK2, hits give low values 1.02 | locus YFR010W, strain ubp6, hits give low values 0.969 | locus YGL078C, strain dbp3, hits give low values 0.993 | locus YGL086W, strain mad1, hits give low values 1.03 | locus YGL167C, strain pmr1, hits give low values 0.957 | locus YGL173C, strain kem1, hits give low values 0.979 | locus YGL227W, strain vid30, hits give low values 0.959 | locus YGL240W, strain doc1, hits give low values 0.959 | locus YGL248W, strain PDE1, hits give low values 1.04 | locus YGL253W, strain hxk2, hits give low values 0.999 | locus YGR078C, strain PAC10, hits give low values 1.06 | locus YGR135W, strain pre9, hits give low values 0.979 | locus YGR229C, strain SMI1, hits give low values 1.08 | locus YGR252W, strain gcn5, hits give low values 1.05 | locus YHR013C, strain ard1, hits give low values 0.93 | locus YHR027C, strain rpn1, hits give low values 0.971 | locus YHR030C, strain SLT2, hits give low values 0.997 and 0.989 | locus YHR079C, strain IRE1 (second series), hits give low values 0.998 | locus YHR079C, strain IRE1, hits give low values 0.998 | locus YHR094C, strain hxt1, hits give low values 0.978 | locus YHR129C, strain ARP1, hits give low values 1.01 | locus YHR142W, strain chs7, hits give low values 1.01 | locus YHR200W, strain rpn10, hits give low values 0.968 | locus YIL066C, strain RNR3, hits give low values 1.05 | locus YIL073C, strain SPO22, hits give low values 0.984 | locus YIL125W, strain kgd1, hits give low values 0.993 | locus YIR030C, strain dcg1, hits give low values 0.985 | locus YJL092W, strain hpr5, hits give low values 0.976 | locus YJL095W, strain BCK1 (second series), hits give low values 1 | locus YJL095W, strain BCK1, hits give low values 1.08 and 1.04 | locus YJL115W, strain asf1, hits give low values 0.978 | locus YJL129C, strain trk1, hits give low values 0.973 | locus YJL134W, strain LCB3, hits give low values 1 | locus YJL154C, strain vps35, hits give low values 0.986 | locus YJL164C, strain tpk1, hits give low values 0.997 | locus YJL166W, strain qcr8, hits give low values 0.995 | locus YJL168C, strain set2, hits give low values 0.986 | locus YJL187C, strain SWE1 (second series), hits give low values 1.04 | locus YJL187C, strain SWE1, hits give low values 0.976 | locus YJR043C, strain POL32, hits give low values 1.04 | locus YJR066W, strain TOR1, hits give low values 0.941 | locus YJR075W, strain HOC1, hits give low values 1.03 | locus YKL009W, strain mrt4, hits give low values 0.968 | locus YKL068W, hits give low values 0.99 | locus YKL085W, strain MDH1 (second series), hits give low values 1.01 | locus YKL085W, strain MDH1, hits give low values 1.01 | locus YKL160W, strain elf1, hits give low values 1.01 | locus YKR001C, strain vps1, hits give low values 1.02 | locus YKR026C, strain gcn3, hits give low values 0.973 | locus YKR091W, strain srl3, hits give low values 0.956 | locus YLL001W, strain dnm1, hits give low values 1.01 | locus YLL026W, hits give low values 0.999 | locus YLL041C, strain sdh2, hits give low values 0.997 | locus YLR027C, strain aat2, hits give low values 0.972 | locus YLR039C, strain RIC1, hits give low values 1.01 | locus YLR058C, strain SHM2, hits give low values 1.02 | locus YLR102C, strain apc9, hits give low values 0.998 | locus YLR113W, strain HOG1, hits give low values 1.02 | locus YLR221C, strain rsa3, hits give low values 0.993 | locus YLR258W, strain gsy2, hits give low values 0.982 | locus YLR262C, strain YPT6 (second series), hits give low values 0.978 | locus YLR262C, strain YPT6, hits give low values 1.04 | locus YLR268W, strain sec22, hits give low values 1.02 | locus YLR320W, strain mms22, hits give low values 0.984 | locus YLR330W, strain CHS5, hits give low values 1 | locus YLR342W, strain FKS1 (second series), hits give low values 1.07 | locus YLR342W, strain FKS1, hits give low values 0.958 | locus YLR357W, strain rsc2, hits give low values 0.963 | locus YLR370C, strain arc18, hits give low values 0.957 | locus YLR371W, strain rom2, hits give low values 0.945 | locus YLR384C, strain iki3, hits give low values 0.988 | locus YLR418C, strain cdc73, hits give low values 1.01 | locus YML016C, strain PPZ1, hits give low values 1.02 | locus YML032C, strain rad52, hits give low values 0.986 | locus YML120C, strain ndi1, hits give low values 0.991 | locus YML124C, strain tub3, hits give low values 0.978 | locus YMR058W, strain fet3, hits give low values 0.968 | locus YMR078C, strain ctf18, hits give low values 0.963 | locus YMR125W, strain sto1, hits give low values 0.917 | locus YMR129W, hits give low values 0.96 | locus YMR205C, strain PFK2, hits give low values 0.931 | locus YMR223W, strain ubp8, hits give low values 0.981 | locus YMR231W, strain pep5, hits give low values 0.967 | locus YMR307W, strain GAS1, hits give low values 1.13 | locus YNL067W, strain RPL9B, hits give low values 1.05 | locus YNL071W, strain lat1, hits give low values 0.987 | locus YNL153C, strain GIM3, hits give low values 1.07 | locus YNL183C, strain NPR1, hits give low values 0.97 | locus YNL209W, strain ssb2, hits give low values 0.965 | locus YNL233W, strain BNI4, hits give low values 1.06 | locus YNL248C, strain rpa49, hits give low values 1.01 | locus YNL250W, strain rad50, hits give low values 0.983 | locus YNL271C, strain bni1, hits give low values 0.968 | locus YNL298W, strain CLA4, hits give low values 0.972 | locus YNL307C, strain MCK1, hits give low values 0.999 | locus YNL322C, strain KRE1 (second series), hits give low values 0.971 | locus YNL322C, strain KRE1, hits give low values 1.01 | locus YNR049C, strain mso1, hits give low values 0.978 | locus YNR052C, strain pop2, hits give low values 0.975 | locus YOL006C, strain TOP1, hits give low values 1.08 | locus YOL012C, strain htz1 0.943 | locus YOL147C, strain pex11, hits give low values 0.995 | locus YOR001W, strain rrp6, hits give low values 1.03 | locus YOR061W, strain CKA2, hits give low values 1.01 | locus YOR069W, strain VPS5, hits give low values 1 | locus YOR070C, strain gyp1, hits give low values 0.999 | locus YOR080W, strain dia2, hits give low values 0.973 | locus YOR083W, strain WHI5, hits give low values 1.02 | locus YOR106W, strain vam3, hits give low values 1 | locus YOR136W, strain idh2, hits give low values 1.01 | locus YOR144C, strain elg1, hits give low values 0.996 | locus YOR184W, strain ser1, hits give low values 1.01 | locus YOR231W, strain MKK1, hits give low values 0.98 | locus YOR265W, strain rbl2, hits give low values 0.946 | locus YOR270C, strain vph1, hits give low values 0.989 | locus YOR290C, strain snf2, hits give low values 0.917 | locus YOR316C, strain cot1, hits give low values 0.971 | locus YPL051W, strain arl3, hits give low values 1.01 | locus YPL055C, strain LGE1, hits give low values 1.06 | locus YPL078C, strain atp4, hits give low values 0.988 | locus YPL106C, strain sse1, hits give low values 0.959 | locus YPL240C, strain hsp82, hits give low values 0.977 | locus YPL256C, strain CLN2, hits give low values 1.01 | locus YPR119W, strain clb2, hits give low values 0.987 | locus YPR141C, strain kar3, hits give low values 0.983 | locus YPR163C, strain tif3, hits give low values 0.989 | locus YPR167C, strain met16, hits give low values 0.975 | strain wtn01, hits give low values 0.989
